Measured values taken from ChEMBL document CHEMBL4513216, “Probing the Open Global Health Chemical Diversity Library for Multistage-Active Starting Points for Next-Generation Antimalarials” (ACS Infect Dis, 2020).
The whole screen tested about 68,000 compounds, of which about 2,700 (4%) showed an effect of 50% or more. Shown is part of a subset that was picked to be rich in strong results.

The molecules below were run on Plasmodium berghei (assay: Screen against P. berghei liver stage (PbLuc), transformed with Luciferase, at 2uM). Conditions: tested at 2 uM.
Assay type: functional, HepG2
Molecule Cc1cccc(-n2nnnc2C(C)(C)Nc2ccccc2C)c1 has an INHIBITION of -20.72%.
For CCc1cc(CNCc2ccccc2N(C)C2CCN(C)CC2)on1, the INHIBITION was -19.27%.
For COCCS(=O)(=O)NC(C)c1cccc(C)c1C (configuration not stated), the INHIBITION was 16.38%.
For CC(C)(C)Oc1ccccc1CNC(=O)C1CCCOC1 (configuration not stated), the INHIBITION was 52.98%.
With COc1cc(N2CCC3(CCN(Cc4nccs4)CC3)C2)ncn1 the INHIBITION was 7.71%.
COc1cc(C(=O)O)cc(I)c1OCC(=O)NCCc1ccccc1 was tested, and the INHIBITION was 56.69%.
With CCN(CCO)C[C@@H]1CN(c2cc(C(F)(F)F)cc(C)n2)C[C@@H]1CO the INHIBITION was 14.59%.
COc1ccc(CNC(=O)NC(C)(CO)C2CC2)c(C(F)(F)F)c1 (configuration not stated) gave an INHIBITION of -16.93%.
Molecule CCc1c(C)nc2ccccc2c1N1CCC(NC(C)=O)CC1 has an INHIBITION of 50.59%.
COCCOc1ccc(NC(=O)C2CC(=O)N(C3CC3)C2)cn1 (configuration not stated) was tested, and the INHIBITION was -45.07%.
Molecule COc1cc2c(cc1CNCc1ccnc(-n3cccn3)c1)OC(C)C2 (configuration not stated) has an INHIBITION of 17.61%.
CCCC(NC(=O)c1cc(C2CC2)[nH]n1)c1nnc2ccccn12 (configuration not stated) showed an INHIBITION of 19.42%.
With O=C(c1cccn1Cc1cccs1)N1CCN(C(=O)C2CC2)CC1 the INHIBITION was -72.53%.
O=C(COCC1CC1)N1CCCC(n2cccn2)C1 (configuration not stated) gave an INHIBITION of -5.7%.
CN(C)c1cc(C2CCCN(S(=O)(=O)c3cn(C)cn3)C2)ccn1 (configuration not stated) gave an INHIBITION of 36.15%.
Molecule CS(=O)(=O)N1CCc2sc(C(=O)NCc3ccccc3)cc21 has an INHIBITION of 38.62%.
For CC1(C)Cc2nc(C(C)(C)C)ncc2C(NC(=O)CN)C1 (configuration not stated), the INHIBITION was 21.28%.
O=C1CN([C@@H]2CC[C@@H](NS(=O)(=O)c3ccc(F)cc3)[C@H]2O)CCN1 gave an INHIBITION of 22.95%.
CN(C)c1cc(C(=O)N2CCCC2)ccn1 showed an INHIBITION of -18.23%.
For O=C(Cc1ccc(O)c(Cl)c1)N1CCN(CC2CC2)[C@@H]2CS(=O)(=O)C[C@@H]21, the INHIBITION was -3.88%.
With CNc1ccnc(N2C[C@H]3CC[C@@H](C2)N(CCOC)C3=O)n1 the INHIBITION was 40.51%.
Work on CCOC(=O)N1CCC(NC(=O)c2cccc(C3CCCNC3)c2)CC1 (configuration not stated) yielded an INHIBITION of 35.15%.
With CC(Cn1cccn1)n1cnc2cccc(Cl)c2c1=O (configuration not stated) the INHIBITION was 33.52%.
In the case of Cc1nc(-c2ccccc2C(=O)O)cc(C2CCN(C(C)C)C2)n1 (configuration not stated), the INHIBITION is reported as 17.01%.
For CN1CCC2(CC1)CN(C(=O)c1cccnc1)Cc1ccccc12, the INHIBITION was -19.51%.
For O=C1CCN(C(=O)C2(c3ccc(F)cc3)CCCC2)CCN1, the INHIBITION was 37.18%.
With CCc1cc(C(=O)N[C@@H]2CC[C@@H](N3CCOCC3)[C@@H]2O)no1 the INHIBITION was -49.75%.
Cc1ccc(Cl)cc1N1CCC(CNC(=O)Cn2cccn2)C1 (configuration not stated) was tested, and the INHIBITION was -48.41%.
O=C(NCCc1ccccc1)NCC(O)c1cccs1 (configuration not stated) was tested, and the INHIBITION was 1.48%.
With CN(C)C(=O)[C@@H]1C[C@@H]2[C@@H](CCN2Cc2nccs2)O1 the INHIBITION was 55.11%.
With Cc1nc2c(c(N3CCCC(OCc4ccccn4)C3)n1)CCNCC2 (configuration not stated) the INHIBITION was 20.71%.
CC(c1ccncc1)N(C)S(C)(=O)=O (configuration not stated) was tested, and the INHIBITION was -22.2%.
Molecule Cc1cc(F)ccc1C(=O)N1C[C@@H]2COC[C@]2(COCC2CC2)C1 has an INHIBITION of 65.38%.
In the case of CC(C)Cc1cc(NC(=O)c2ccc(=O)[nH]n2)n(C)n1, the INHIBITION is reported as -19.76%.
Molecule COc1cc(C(C)NCc2ncccc2C)ccc1SC(F)F (configuration not stated) has an INHIBITION of -48.24%.
Clc1ccccc1OC1CN(CC2CCOC2)C1 (configuration not stated) showed an INHIBITION of -14.36%.
With OC1CN(Cc2ccccc2)CCN(c2ccncc2)C1 (configuration not stated) the INHIBITION was 1.42%.
CN(C)C1CCCN(C(=O)NCCC(C)(C)C)C1 (configuration not stated) gave an INHIBITION of 28.95%.
In the case of O=C(NC1CCc2[nH]c(=O)ccc2C1)C1CCOCC1 (configuration not stated), the INHIBITION is reported as 0.79%.
CCN(CC)c1nc(Nc2cccc(C(=O)O)c2)nc2ccccc12 was tested, and the INHIBITION was 22.51%.
Work on CC(C)[C@@H]1CN(C(=O)C2(c3ccccc3)CC2)C[C@H]1C(=O)O yielded an INHIBITION of 69.67%.
CCS(=O)(=O)c1ccc(N2CCC(NC(=O)NC(C)CO)CC2)cc1 (configuration not stated) showed an INHIBITION of 7.85%.
In the case of O=C1CC2(CCN(c3nncs3)C2)CN1c1ccccc1 (configuration not stated), the INHIBITION is reported as -5.44%.
Work on Cc1csc2ncc(-c3ccnc(N4CCC[C@H](C(N)=O)C4)n3)c(=O)n12 yielded an INHIBITION of 43.16%.
Molecule CN(C)c1ccc(NC(=O)CN2CCS(=O)(=O)CC2)cn1 has an INHIBITION of 71.64%.
CCCSc1ncc(-c2nccn2CCC(N)=O)cn1 gave an INHIBITION of 60.13%.
Molecule O=C(CN1CCc2cncnc2C1)NCCOc1ccccc1 has an INHIBITION of 10.62%.
Molecule O=C(C1CC1)N1CCN2C[C@H](c3ccccc3)[C@@H](CO)[C@H]2C1 has an INHIBITION of 7.41%.
For CN(C)S(=O)(=O)N1CCC(c2nnc(C(F)(F)F)o2)CC1, the INHIBITION was 14.97%.
In the case of Cc1noc(C2CCCN(C(=O)c3ccc(Br)o3)C2)n1 (configuration not stated), the INHIBITION is reported as 3.9%.
With COc1c(Cl)cc(C(=O)NCCNc2ncccn2)cc1Cl the INHIBITION was 21.97%.
In the case of CN(C)C(=O)c1cccc(C[S+]([O-])CC(=O)NC2CCCC2)c1 (configuration not stated), the INHIBITION is reported as -13.12%.
COC(=O)C1CCCN1C(=O)c1ccc(Cl)cc1F (configuration not stated) was tested, and the INHIBITION was -8.14%.
With CN1CCCC(CCC(=O)N2CCc3sc(C(=O)N(C)C)cc3C2)C1 (configuration not stated) the INHIBITION was 74.44%.
Work on Cc1nn(Cc2ccc(C(=O)NCCCN3CCCC3=O)o2)c(C)c1Cl yielded an INHIBITION of 26.37%.
CCn1nc(C)c(CNCCn2cc(C)cn2)c1C was tested, and the INHIBITION was -0.98%.
CCn1c(C)nnc1SCCNC(=O)c1cnc(N(C)C)nc1C showed an INHIBITION of -41.73%.
Molecule CCOC(=O)CNC(=O)N1CCOC(CCc2ccccc2)C1 (configuration not stated) has an INHIBITION of -18.39%.
For CS(=O)(=O)c1cccc(S(=O)(=O)NC(=O)CC2CCCC2)c1, the INHIBITION was 63.54%.
Work on O=C(NCC1CCCO1)c1cc(-c2ccncc2)c2cnccc2n1 (configuration not stated) yielded an INHIBITION of 26.69%.
Cc1cc(-c2cnc(N3CCOCC3)nc2-c2ccc(C)s2)on1 showed an INHIBITION of 8.09%.
With c1cncc(COC2COC3(CCN(c4cnccn4)CC3)C2)c1 (configuration not stated) the INHIBITION was -16.36%.
In the case of Cc1ccc(C(CNCc2nccn2C)N2CCOCC2)s1 (configuration not stated), the INHIBITION is reported as 69.82%.
With CC(C)n1ccc(C(=O)NCC(O)c2c(Cl)cccc2Cl)n1 (configuration not stated) the INHIBITION was -6.2%.
Cc1cc(F)c(S(=O)(=O)N(C)CCn2cccn2)cc1F showed an INHIBITION of 50.03%.
COc1ncccc1CNC(=O)c1c[nH]c(=O)c(Br)c1 was tested, and the INHIBITION was 37.18%.
Work on Cn1nccc1-c1ccc2nc(C3CCNCC3)nn2c1 yielded an INHIBITION of 39.51%.
With Cc1nnsc1C(=O)NCc1cccnc1N1CCCC(O)C1 (configuration not stated) the INHIBITION was 41.59%.
With O=C1CC(NS(=O)(=O)c2ccc(F)c(Cl)c2)CN1 (configuration not stated) the INHIBITION was -15.08%.
In the case of CCOc1ncccc1C(=O)N1CCCC(n2nc(C)nc2C)C1 (configuration not stated), the INHIBITION is reported as 20.44%.
COc1cc(C)cc(C(C(=O)O)N(C)Cc2ccon2)c1OC (configuration not stated) was tested, and the INHIBITION was 76.6%.
Cc1cc(C(=O)NCC2OCCc3cn(CC4CC4)nc32)c(C)[nH]1 (configuration not stated) gave an INHIBITION of -28.58%.
With CC(c1ccco1)N(C(=O)COc1ccc(C#N)cc1)C1CC1 (configuration not stated) the INHIBITION was 41.03%.
O=C(Cc1ccccc1)N1CCC(c2nnc(-c3ccccn3)o2)CC1 was tested, and the INHIBITION was 11.53%.
For CC(C)N1CCC(N2CCOC3(CCCC3)C2)C1=O (configuration not stated), the INHIBITION was -0.75%.
With N[C@H]1CN(C(=O)c2ccc3[nH]c(=O)c(=O)[nH]c3c2)C[C@@H]1c1ccccc1 the INHIBITION was -6.88%.
For CC/C(C)=C/CCN1CCN(C)C2(CCNC(=O)CC2)C1 (configuration not stated), the INHIBITION was 20.2%.
Molecule COc1ccc(C)cc1CN1CCOC(Cn2nc(C)nc2C)C1 (configuration not stated) has an INHIBITION of 60.09%.
Work on CC(C)c1noc(CCC(=O)Nc2cc(C(F)(F)F)c[nH]c2=O)n1 yielded an INHIBITION of 64.9%.
CC(C)C(=O)NS(=O)(=O)c1ccc(F)c(C(F)(F)F)c1 was tested, and the INHIBITION was 18.82%.
With CCc1n[nH]c(NC(=O)c2ccc(Cl)cn2)c1Br the INHIBITION was -3.87%.
With Cc1cc(NC(=O)C(C)Nc2cccc(COCc3ccco3)c2)on1 (configuration not stated) the INHIBITION was 55.52%.
For CC(=O)NS(=O)(=O)c1ccc(F)c(C(F)(F)F)c1, the INHIBITION was -38.34%.
In the case of Cc1cccc(CN2CC[C@H]3[C@H]2CCN3Cc2cnn(C)c2)n1, the INHIBITION is reported as 46.68%.
In the case of Fc1ccc(CN2CCC3(CC2)CC(c2cccnc2)CO3)cc1 (configuration not stated), the INHIBITION is reported as -14.21%.
Cn1c(-c2ccccc2Cl)nc2cc(C(=O)NCC3(C)COC3)cnc21 was tested, and the INHIBITION was 21.24%.
Molecule CNC(=O)COc1cccc(CNCc2c(C)noc2C)c1 has an INHIBITION of -16.18%.
In the case of CC(NCCNS(=O)(=O)c1cccc(Cl)c1)C1CCOCC1 (configuration not stated), the INHIBITION is reported as 53.16%.
CC(CNC(=O)N1CCS(=O)(=O)CC1)Cc1cccs1 (configuration not stated) showed an INHIBITION of 8.03%.
In the case of c1cnc(N2CCC3(CCCN(Cc4ccncc4)C3)CC2)nc1, the INHIBITION is reported as 4.89%.
In the case of Cc1noc(CCCC(=O)NC(C)c2ccc(Cl)s2)n1 (configuration not stated), the INHIBITION is reported as 15.4%.
For CCc1cc(NC2CCN(CC(N)=O)CC2)nc(N2CCCCC2)n1, the INHIBITION was -69.81%.
COC1CCN(S(=O)(=O)N2CCCC2c2ccco2)CC1 (configuration not stated) was tested, and the INHIBITION was 36.28%.
Molecule C=C(C)COc1cccc(C(=O)N(CC)Cc2nccn2C)c1 has an INHIBITION of 52.98%.
c1ncn(CC2CN(Cc3nc(C4CC4)no3)CCO2)n1 (configuration not stated) was tested, and the INHIBITION was 60.64%.
Molecule COc1ccc(N(C)C(=O)C2CN(C)CCO2)cc1Cl (configuration not stated) has an INHIBITION of -18.04%.
O=C(NC1CCCC1)O[C@H]1COCCN(c2nc3ccccc3o2)C1 showed an INHIBITION of 52.91%.
Cc1cnc(CN2CCN(c3nc(C)cs3)C(C)C2)cn1 (configuration not stated) showed an INHIBITION of 50.3%.
Molecule Cc1cccc(CSc2nnc(C)n2CC(N)=O)c1 has an INHIBITION of 20.41%.
Molecule COc1ccc(CN2C[C@H]3CCC[C@@H](CN(C)C4CC4)[C@H]3C2)cn1 has an INHIBITION of 0.42%.
CC(C)(C)c1nc(CN2CCCC(Cn3cncn3)C2)no1 (configuration not stated) gave an INHIBITION of -64.16%.
In the case of CN1CCCCC1CCC(=O)NCCCn1ncc2ccccc21 (configuration not stated), the INHIBITION is reported as 28.19%.
Molecule CN(C)S(=O)(=O)N1CC[C@]2(O)CCN(c3ncccn3)C[C@@H]2C1 has an INHIBITION of 13.51%.
CCN(CC(=O)NCc1nc(C2CC2)no1)Cc1ccc(Cl)cc1 was tested, and the INHIBITION was -37.68%.
For CC1CCN(S(=O)(=O)N2Cc3ccccc3C[C@H]2C(N)=O)CC1, the INHIBITION was 21.37%.
For CN1CCc2nc(C3CCCN(S(=O)(=O)c4ccccc4)C3)ncc2C1 (configuration not stated), the INHIBITION was 64.55%.
COCc1noc(CCNC(=O)c2ccc(C3CCCO3)s2)n1 (configuration not stated) was tested, and the INHIBITION was -31.23%.
